The text below walks through data of PubChem BioAssay.

Molecules are shown by their SMILES. The source made the active and inactive calls. Rule as the data show it: active = fold change permeability below about 0.7 or above about 1.3; inactive = in between.

The assay in a line: modulators of brain endothelial barrier permeability, primary screen, cell-based, FITC-avidin fluorescence, HTS (AID 1963498). Also: test concentration not given here. As to conditions: actives lie on both sides.
For the compound `CC(C)c1nc(N(C)S(C)(=O)=O)nc(-c2ccc(F)cc2)c1/C=C/[C@@H](O)C[C@@H](O)CC(=O)O`, the fold change permeability was 0.9 (inactive).
Under `CCN1CCCC1CNC(=O)c1cc(S(=O)(=O)CC)c(N)cc1OC` (stereo not drawn) stands 0.7 (active); under `CN(C)c1ccc(/C=C2\C(=O)Nc3ccccc32)cc1`, 1.6 (active); under `NS(=O)(=O)c1cc2c(cc1Cl)NC=NS2(=O)=O`, 0.9 (inactive).
Then `C[N+](C)(C)CCOC(=O)CCC(=O)OCC[N+](C)(C)C`, with 0.9 (inactive); and `CCOC(=O)[C@@H](N)Cc1ccc(O)c(O)c1`, with 0.9 (inactive).
Under `O=C(O)c1cc([N+](=O)[O-])ccc1NCCCc1ccccc1` stands 1 (inactive); under `CCN(C)C(=O)C1(CCOc2ccccc2)CCN(Cc2ccc(O)c(Cl)c2)CC1`, 1 (inactive); under `CN(C)CCCC1(c2ccc(F)cc2)OCc2cc(C#N)ccc21` (stereo not drawn), 0.9 (inactive).
Turning to `CCCN(CC1CC1)c1nc(C)nc(Nc2c(Cl)cc(Cl)cc2Cl)c1Cl`, the fold change permeability is 1.3 (active).
Then `CC(=O)N=c1sc(S(N)(=O)=O)nn1C`, with 1.4 (active); and `Oc1ccc(/C=C/c2cc(O)cc(O)c2)cc1`, with 1.7 (active).
Turning to `Cc1ccccc1C(OCCN(C)C)c1ccccc1` (stereo not drawn), the fold change permeability is 1 (inactive).
On to `O=c1c(O)c(-c2ccc(O)cc2O)oc2cc(O)cc(O)c12`, for which the fold change permeability is 0.7 (active).
Under `N[C@H](CO)C(=O)O` stands 0.8 (inactive); under `OC(CCN1CCCCC1)(c1ccccc1)C1CCCCC1` (stereo not drawn), 0.8 (inactive).
Then `Nc1nc2c(c(=O)[nH]1)C[C@@H](CCc1ccc(C(=O)N[C@@H](CCC(=O)O)C(=O)O)cc1)CN2`, with 0.9 (inactive).
Then `OC[C@H]1NC[C@@H](O)[C@@H]1O`, with 1 (inactive).
